From paper PMC7862700, “An all-to-all approach to the identification of sequence-specific readers for epigenetic DNA modifications on cytosine” come the findings set out here.

Common to all, as to assay: DAPPL (digital affinity profiling via proximity ligation, sequencing); 10 mM Tris-HCl pH 7.5, 50 mM NaCl, 1 mM DTT, 4% glycerol, room temperature, 30 min; GST-TFs on glutathione beads, 16-mer random dsDNA library, 0.1% formaldehyde crosslink after washing; high values mean tight binding
One test concerns the target T1, FEV (Homo sapiens, UniProt Q99581 1-238).
T1 sequence: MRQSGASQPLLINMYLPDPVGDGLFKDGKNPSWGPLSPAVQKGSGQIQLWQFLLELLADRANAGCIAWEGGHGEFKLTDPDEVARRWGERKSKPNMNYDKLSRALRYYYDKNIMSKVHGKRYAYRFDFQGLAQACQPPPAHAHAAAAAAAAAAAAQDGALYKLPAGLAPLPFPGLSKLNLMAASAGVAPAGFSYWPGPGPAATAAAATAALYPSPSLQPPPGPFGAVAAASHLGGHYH
The following applies: protein: recombinant; tags: N-terminal GST; dsDNA, one strand shown. In a few lines: (§1)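 After expression in yeast as GST fusions, human transcription factors were bound to glutathione beads, DNA-barcoded and mixed with a tag-only sample. The pools were incubated with 200 nmole of a 16-mer random double-stranded DNA library in Tris/NaCl/DTT/glycerol buffer (30 min, room temperature), washed and crosslinked with 0.1% formaldehyde. Proximity ligation with BsaI/T4 ligase ran for 1 h at 37 °C, before PCR amplification and sequencing on an Illumina NextSeq500. Binding signal is a hexamer's read frequency for a factor divided by its frequency for the tag-only sample.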

For a further test, the target named is ETV5 (Homo sapiens, UniProt P41161 1-510). The following applies: protein: recombinant; tags: N-terminal GST; dsDNA, one strand shown. A digest of the protocol: as §1
Chain of ETV5 (P41161 whole entry): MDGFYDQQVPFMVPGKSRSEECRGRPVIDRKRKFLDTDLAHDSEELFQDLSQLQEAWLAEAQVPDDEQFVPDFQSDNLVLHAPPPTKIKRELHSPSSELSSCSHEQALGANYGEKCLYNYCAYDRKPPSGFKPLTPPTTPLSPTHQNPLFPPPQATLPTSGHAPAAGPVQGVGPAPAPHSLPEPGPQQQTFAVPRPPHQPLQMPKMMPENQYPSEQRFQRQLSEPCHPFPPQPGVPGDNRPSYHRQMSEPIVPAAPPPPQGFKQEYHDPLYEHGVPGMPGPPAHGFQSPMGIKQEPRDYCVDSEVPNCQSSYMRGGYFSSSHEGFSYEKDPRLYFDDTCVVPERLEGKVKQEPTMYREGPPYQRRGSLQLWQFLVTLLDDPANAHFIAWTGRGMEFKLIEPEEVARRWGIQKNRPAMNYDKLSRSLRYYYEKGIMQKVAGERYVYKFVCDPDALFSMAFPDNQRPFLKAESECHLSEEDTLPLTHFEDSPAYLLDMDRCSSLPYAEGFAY
A further test deals with HSF1 (Homo sapiens, UniProt Q00613 1-529). The settings on record: protein: recombinant; tags: N-terminal GST; chain copies: 3; dsDNA, one strand shown. In a few lines: as §1
Chain of HSF1 (Q00613 whole entry): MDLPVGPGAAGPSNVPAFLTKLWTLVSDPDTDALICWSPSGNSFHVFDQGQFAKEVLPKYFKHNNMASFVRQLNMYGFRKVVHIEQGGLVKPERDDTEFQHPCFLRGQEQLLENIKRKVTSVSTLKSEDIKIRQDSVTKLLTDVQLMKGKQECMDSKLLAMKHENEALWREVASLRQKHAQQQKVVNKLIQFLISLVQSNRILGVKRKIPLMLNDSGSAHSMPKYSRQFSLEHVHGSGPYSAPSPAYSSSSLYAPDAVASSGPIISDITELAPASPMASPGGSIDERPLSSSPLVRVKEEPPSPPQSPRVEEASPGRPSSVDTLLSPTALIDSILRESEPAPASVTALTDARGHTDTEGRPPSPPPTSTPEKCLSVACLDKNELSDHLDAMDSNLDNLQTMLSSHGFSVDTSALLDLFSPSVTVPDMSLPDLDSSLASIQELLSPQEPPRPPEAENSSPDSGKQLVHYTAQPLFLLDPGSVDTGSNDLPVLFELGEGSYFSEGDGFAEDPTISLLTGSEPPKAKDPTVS
For the next test, the target named is T2, SPIC (Homo sapiens, UniProt Q8N5J4 1-248).
T2 sequence: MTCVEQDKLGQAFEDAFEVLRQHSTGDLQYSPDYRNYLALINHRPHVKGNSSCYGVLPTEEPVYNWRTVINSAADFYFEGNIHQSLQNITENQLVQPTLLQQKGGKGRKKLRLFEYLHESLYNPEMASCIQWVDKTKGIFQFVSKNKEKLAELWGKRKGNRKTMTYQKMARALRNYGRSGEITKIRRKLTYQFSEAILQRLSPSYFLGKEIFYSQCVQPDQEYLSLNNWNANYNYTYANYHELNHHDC
The following applies: protein: recombinant; tags: N-terminal GST; dsDNA, one strand shown. In a few lines:
as §1

The next test concerns the target ELF4 (Homo sapiens, UniProt Q99607 1-663). The settings on record: protein: recombinant; tags: N-terminal GST; dsDNA, one strand shown. A digest of the protocol:
as §1

The next test deals with T3, ELK4 (Homo sapiens, UniProt P28324-2 1-405).
T3 sequence: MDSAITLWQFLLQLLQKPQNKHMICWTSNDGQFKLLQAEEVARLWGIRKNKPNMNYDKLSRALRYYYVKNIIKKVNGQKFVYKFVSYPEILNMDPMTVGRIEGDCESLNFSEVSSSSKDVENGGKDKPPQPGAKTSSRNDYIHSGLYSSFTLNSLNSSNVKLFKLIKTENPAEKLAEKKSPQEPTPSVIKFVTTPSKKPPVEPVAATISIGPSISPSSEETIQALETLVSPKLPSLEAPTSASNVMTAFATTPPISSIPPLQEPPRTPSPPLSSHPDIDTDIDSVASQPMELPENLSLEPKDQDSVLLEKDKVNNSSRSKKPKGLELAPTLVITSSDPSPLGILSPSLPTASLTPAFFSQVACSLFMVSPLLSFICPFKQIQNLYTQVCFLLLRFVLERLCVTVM
The following applies: protein: recombinant; tags: N-terminal GST; dsDNA, one strand shown. In a few lines: as §1

Another test addresses T4, ETV2 (Homo sapiens, UniProt O00321 1-342).
T4 sequence: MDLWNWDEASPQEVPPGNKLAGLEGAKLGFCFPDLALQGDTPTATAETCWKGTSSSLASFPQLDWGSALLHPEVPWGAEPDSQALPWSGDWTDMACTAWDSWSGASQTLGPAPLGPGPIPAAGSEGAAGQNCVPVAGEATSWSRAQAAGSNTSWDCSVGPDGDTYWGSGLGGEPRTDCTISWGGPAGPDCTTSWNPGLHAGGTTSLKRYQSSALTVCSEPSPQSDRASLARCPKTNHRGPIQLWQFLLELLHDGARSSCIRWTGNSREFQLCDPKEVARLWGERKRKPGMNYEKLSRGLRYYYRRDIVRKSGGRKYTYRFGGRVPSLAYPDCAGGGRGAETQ
The following applies: protein: recombinant; tags: N-terminal GST; dsDNA, one strand shown. A digest of the protocol:
as §1

For a further test, the target named is T5, ELF3 (Homo sapiens, UniProt P78545 1-371).
T5 sequence: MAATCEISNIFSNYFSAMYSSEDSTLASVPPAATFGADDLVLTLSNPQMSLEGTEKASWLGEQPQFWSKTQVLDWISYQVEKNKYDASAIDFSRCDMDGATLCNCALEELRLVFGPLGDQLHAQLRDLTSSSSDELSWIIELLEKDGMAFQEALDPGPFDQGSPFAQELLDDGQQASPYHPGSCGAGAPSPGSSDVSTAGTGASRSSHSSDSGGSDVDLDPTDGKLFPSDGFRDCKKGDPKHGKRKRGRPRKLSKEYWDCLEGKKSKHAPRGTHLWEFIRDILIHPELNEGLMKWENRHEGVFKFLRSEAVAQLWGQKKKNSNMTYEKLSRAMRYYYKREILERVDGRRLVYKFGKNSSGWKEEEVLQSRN
The settings on record: protein: recombinant; tags: N-terminal GST; dsDNA, one strand shown. A digest of the protocol:
as §1

The target of another test is CRX (Homo sapiens, UniProt O43186 1-299). The following applies: protein: recombinant; tags: N-terminal GST; dsDNA, one strand shown. In a few lines: as §1
Chain of CRX (O43186 whole entry): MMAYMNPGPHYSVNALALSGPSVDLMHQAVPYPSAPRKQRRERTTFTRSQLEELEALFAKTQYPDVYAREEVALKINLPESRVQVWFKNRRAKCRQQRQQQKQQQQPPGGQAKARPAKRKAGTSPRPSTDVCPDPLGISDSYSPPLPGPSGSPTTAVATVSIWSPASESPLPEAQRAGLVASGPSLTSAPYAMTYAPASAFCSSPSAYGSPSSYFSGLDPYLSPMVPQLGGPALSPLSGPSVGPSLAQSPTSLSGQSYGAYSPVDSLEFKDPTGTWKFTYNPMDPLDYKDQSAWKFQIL
Another test has as its target ETV1 (Homo sapiens, UniProt P50549 1-477). The following applies: protein: recombinant; tags: N-terminal GST; dsDNA, one strand shown. A digest of the protocol:
as §1

Another test concerns the target T6, ERF (Homo sapiens, UniProt P50548 1-548).
T6 sequence: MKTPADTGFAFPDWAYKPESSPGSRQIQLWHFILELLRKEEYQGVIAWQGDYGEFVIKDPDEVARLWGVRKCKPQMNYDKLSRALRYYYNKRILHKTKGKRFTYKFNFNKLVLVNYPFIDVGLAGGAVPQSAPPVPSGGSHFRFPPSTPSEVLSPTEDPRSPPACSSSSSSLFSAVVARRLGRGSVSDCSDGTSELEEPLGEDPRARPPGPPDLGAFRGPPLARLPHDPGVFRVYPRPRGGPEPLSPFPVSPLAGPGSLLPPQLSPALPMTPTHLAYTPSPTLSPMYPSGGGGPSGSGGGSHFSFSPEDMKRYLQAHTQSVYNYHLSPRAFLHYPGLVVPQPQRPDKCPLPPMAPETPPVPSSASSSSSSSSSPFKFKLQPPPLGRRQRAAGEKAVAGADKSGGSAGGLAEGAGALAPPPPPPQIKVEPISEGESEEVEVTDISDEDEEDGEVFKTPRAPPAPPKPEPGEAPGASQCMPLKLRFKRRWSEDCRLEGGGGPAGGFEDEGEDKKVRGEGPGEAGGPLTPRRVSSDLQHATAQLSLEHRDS
The following applies: protein: recombinant; tags: N-terminal GST; dsDNA, one strand shown. In a few lines:
as §1

Another test deals with T7, ETV3L (Homo sapiens, UniProt Q6ZN32 1-361).
T7 sequence: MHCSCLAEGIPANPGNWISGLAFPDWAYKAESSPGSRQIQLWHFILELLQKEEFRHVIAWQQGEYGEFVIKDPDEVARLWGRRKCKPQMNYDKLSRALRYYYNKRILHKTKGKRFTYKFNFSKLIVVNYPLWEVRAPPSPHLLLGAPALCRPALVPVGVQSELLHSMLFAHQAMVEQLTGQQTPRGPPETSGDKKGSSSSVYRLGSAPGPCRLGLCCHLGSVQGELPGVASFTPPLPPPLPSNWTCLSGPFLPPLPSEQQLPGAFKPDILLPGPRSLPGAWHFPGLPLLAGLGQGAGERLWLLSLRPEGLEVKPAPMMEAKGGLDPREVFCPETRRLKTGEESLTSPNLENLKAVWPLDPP
The following applies: protein: recombinant; tags: N-terminal GST; dsDNA, one strand shown. In a few lines:
as §1

The target in another test is T8, ETS2 (Homo sapiens, UniProt P15036 1-469).
T8 sequence: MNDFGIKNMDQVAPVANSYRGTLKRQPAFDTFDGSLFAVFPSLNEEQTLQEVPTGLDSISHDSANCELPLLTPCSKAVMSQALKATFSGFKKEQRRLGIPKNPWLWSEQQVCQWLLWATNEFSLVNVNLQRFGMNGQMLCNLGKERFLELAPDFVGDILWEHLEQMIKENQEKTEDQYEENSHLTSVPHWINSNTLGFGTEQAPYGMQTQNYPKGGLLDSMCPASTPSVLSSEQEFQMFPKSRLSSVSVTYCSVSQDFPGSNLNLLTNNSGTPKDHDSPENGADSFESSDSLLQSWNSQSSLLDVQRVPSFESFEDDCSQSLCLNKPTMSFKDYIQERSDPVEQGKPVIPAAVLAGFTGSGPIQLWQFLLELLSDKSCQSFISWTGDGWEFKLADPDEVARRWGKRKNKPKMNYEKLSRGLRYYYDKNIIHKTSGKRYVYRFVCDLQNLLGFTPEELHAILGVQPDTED
The following applies: protein: recombinant; tags: N-terminal GST; dsDNA, one strand shown. In a few lines: as §1

The target in the next test is T9, SPDEF (Homo sapiens, UniProt O95238 1-335).
T9 sequence: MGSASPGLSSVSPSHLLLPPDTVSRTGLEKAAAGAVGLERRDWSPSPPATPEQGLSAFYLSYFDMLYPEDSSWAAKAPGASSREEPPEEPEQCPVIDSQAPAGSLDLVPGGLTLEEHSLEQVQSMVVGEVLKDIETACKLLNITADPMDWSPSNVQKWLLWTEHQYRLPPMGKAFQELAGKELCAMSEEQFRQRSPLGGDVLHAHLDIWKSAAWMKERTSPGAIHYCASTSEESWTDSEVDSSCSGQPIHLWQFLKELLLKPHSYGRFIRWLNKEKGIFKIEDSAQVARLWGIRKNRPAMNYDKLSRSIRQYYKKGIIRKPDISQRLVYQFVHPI
The following applies: protein: recombinant; tags: N-terminal GST; dsDNA, one strand shown. In a few lines: as §1

The next test concerns the target T10, ETV7 (Homo sapiens, UniProt Q9Y603 1-341).
T10 sequence: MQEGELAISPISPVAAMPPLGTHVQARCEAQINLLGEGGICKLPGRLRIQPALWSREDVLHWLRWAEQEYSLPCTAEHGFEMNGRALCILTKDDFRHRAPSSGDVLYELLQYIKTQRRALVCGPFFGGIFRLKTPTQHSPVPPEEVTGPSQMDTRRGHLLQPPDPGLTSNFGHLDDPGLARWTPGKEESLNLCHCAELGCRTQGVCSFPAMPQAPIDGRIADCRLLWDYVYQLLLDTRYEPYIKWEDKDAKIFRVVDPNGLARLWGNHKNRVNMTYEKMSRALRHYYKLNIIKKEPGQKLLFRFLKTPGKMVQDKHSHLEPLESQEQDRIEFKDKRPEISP
The following applies: protein: recombinant; tags: N-terminal GST; dsDNA, one strand shown. In a few lines:
as §1

The target in another test is T11, ELF5 (Homo sapiens, UniProt Q9UKW6-2 1-255).
T11 sequence: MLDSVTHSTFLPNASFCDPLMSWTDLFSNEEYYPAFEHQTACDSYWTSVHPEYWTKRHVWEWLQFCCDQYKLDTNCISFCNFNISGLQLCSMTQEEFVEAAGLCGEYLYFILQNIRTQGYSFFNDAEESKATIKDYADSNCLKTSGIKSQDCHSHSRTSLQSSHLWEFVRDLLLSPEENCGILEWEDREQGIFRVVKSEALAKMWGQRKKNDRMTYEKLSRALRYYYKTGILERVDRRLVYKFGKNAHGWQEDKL
The settings on record: protein: recombinant; tags: N-terminal GST; dsDNA, one strand shown. In a few lines: as §1

The target in a further test is T12, ETV3 (Homo sapiens, UniProt P41162-2 1-143).
T12 sequence: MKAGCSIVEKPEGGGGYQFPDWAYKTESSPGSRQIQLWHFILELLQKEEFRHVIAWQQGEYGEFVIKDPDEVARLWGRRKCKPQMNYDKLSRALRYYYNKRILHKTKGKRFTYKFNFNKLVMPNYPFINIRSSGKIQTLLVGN
The settings on record: protein: recombinant; tags: N-terminal GST; dsDNA, one strand shown. In a few lines: as §1

For the next test, the target named is ETV6 (Homo sapiens, UniProt P41212 1-452). The following applies: protein: recombinant; tags: N-terminal GST; dsDNA, one strand shown. A digest of the protocol:
as §1

Chain of ETV1 (P50549 whole entry): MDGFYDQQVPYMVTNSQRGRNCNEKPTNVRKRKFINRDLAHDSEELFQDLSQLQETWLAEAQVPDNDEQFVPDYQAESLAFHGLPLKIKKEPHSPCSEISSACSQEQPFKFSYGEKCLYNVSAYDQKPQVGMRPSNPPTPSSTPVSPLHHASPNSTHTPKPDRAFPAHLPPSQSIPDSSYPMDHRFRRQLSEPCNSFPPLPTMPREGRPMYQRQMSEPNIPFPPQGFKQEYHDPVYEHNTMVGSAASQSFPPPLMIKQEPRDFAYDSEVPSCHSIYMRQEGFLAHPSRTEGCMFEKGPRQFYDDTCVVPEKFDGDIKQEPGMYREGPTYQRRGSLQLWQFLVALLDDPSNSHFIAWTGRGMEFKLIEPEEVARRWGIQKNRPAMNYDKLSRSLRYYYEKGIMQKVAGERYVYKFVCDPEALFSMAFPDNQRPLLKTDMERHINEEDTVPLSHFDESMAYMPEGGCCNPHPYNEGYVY
Chain of ETV6 (P41212 whole entry): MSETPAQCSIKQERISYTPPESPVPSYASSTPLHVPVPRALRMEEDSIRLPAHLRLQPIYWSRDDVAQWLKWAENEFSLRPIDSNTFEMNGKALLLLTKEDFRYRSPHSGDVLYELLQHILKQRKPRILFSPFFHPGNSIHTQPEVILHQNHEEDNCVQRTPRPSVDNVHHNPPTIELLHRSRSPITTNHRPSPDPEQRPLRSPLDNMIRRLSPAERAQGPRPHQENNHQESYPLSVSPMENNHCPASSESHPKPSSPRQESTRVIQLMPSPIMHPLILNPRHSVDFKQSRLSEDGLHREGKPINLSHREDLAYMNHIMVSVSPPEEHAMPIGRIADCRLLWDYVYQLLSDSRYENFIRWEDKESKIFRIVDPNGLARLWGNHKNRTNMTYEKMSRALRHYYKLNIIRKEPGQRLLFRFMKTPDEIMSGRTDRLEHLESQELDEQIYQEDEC
Chain of ELF4 (Q99607 whole entry): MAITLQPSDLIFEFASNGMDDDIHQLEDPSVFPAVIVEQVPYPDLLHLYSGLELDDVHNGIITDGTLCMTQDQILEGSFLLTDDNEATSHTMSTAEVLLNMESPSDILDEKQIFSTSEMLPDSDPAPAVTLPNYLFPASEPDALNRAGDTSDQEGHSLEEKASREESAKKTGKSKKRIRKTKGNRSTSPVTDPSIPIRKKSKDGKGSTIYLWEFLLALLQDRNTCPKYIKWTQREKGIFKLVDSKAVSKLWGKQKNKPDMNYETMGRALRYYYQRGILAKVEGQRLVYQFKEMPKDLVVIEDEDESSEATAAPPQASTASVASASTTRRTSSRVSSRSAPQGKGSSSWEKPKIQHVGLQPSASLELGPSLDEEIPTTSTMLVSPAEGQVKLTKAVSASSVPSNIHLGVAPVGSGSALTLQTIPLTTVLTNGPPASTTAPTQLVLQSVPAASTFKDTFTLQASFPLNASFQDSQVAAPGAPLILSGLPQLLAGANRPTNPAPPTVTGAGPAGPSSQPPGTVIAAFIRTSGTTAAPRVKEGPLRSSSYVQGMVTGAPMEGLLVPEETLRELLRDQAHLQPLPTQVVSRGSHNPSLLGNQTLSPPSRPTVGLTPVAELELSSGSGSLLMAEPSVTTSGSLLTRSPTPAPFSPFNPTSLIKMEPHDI

With AACATA, the binding signal with FEV is 1.2 fold enrichment (6-mer frequency, TF over GST control); with ETV5, 1.31 fold enrichment (6-mer frequency, TF over GST control); in the test with HSF1, 1.36 fold enrichment (6-mer frequency, TF over GST control); in the test with SPIC, 1.37 fold enrichment (6-mer frequency, TF over GST control); with ELF4, 1.3 fold enrichment (6-mer frequency, TF over GST control); in the test with ELK4 it was 1.16 fold enrichment (6-mer frequency, TF over GST control). The binding signal with ETV2 is 1.38 fold enrichment (6-mer frequency, TF over GST control); with ELF3, 1.36 fold enrichment (6-mer frequency, TF over GST control); with CRX, 1.3 fold enrichment (6-mer frequency, TF over GST control); in the test with ETV1, 1.21 fold enrichment (6-mer frequency, TF over GST control); with ERF, 1.32 fold enrichment (6-mer frequency, TF over GST control); with ETV3L it was 1.24 fold enrichment (6-mer frequency, TF over GST control). Moreover, the binding signal is 1.23 fold enrichment (6-mer frequency, TF over GST control) with ETS2; 1.19 fold enrichment (6-mer frequency, TF over GST control) with SPDEF; 1.31 fold enrichment (6-mer frequency, TF over GST control) with ETV7; 1.3 fold enrichment (6-mer frequency, TF over GST control) in the test with ELF5; 1.27 fold enrichment (6-mer frequency, TF over GST control) with ETV3; 1.27 fold enrichment (6-mer frequency, TF over GST control) with ETV6.
